Results filed as inconclusive are left out. The source made the active and inactive calls. Unless noted, calls follow the shape of the dose curve; as a rule, active = well fitted curve in the direction sought with a large enough effect in the repeat runs; inconclusive = weak or mixed curves; inactive = no such curve, though single readings can be large; an effect the other way counts as inactive or inconclusive.
Legend:
[1] = qHTS assay to identify small molecule antagonists of the thyroid receptor (TR) signaling pathway (AID 743065); also: series mostly up to about 70 µM; nearly all actives have a fitted effect of over 55% in size
In short: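 Antagonism measured as loss of luciferase signal in GH3 cells stably carrying a TRE-luciferase reporter, co-treated with compound and T3 (1 nM final) for 23.5 h at 37 C. Viability was read in the same well by CellTiter-Fluor.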

[2] = system: thyroid hormone receptor (rat, GH3 cells); assay: qHTS assay to identify small molecule agonists of the thyroid receptor (TR) signaling pathway (AID 743066; calls by dose curve)
[3] = molecular target: Estrogen receptor (Homo sapiens) (UniProt P03372); assay: qHTS assay to identify small molecule antagonists of the estrogen receptor alpha (ER-alpha) signaling pathway (AID 743069; active = well fitted curve in the direction sought with a large enough effect in the signal ratio in the repeat runs, not every such curve was filed as active; the % refers to the signal ratio)
Estrogen receptor (Homo sapiens), sequence (P03372 whole entry, looked up): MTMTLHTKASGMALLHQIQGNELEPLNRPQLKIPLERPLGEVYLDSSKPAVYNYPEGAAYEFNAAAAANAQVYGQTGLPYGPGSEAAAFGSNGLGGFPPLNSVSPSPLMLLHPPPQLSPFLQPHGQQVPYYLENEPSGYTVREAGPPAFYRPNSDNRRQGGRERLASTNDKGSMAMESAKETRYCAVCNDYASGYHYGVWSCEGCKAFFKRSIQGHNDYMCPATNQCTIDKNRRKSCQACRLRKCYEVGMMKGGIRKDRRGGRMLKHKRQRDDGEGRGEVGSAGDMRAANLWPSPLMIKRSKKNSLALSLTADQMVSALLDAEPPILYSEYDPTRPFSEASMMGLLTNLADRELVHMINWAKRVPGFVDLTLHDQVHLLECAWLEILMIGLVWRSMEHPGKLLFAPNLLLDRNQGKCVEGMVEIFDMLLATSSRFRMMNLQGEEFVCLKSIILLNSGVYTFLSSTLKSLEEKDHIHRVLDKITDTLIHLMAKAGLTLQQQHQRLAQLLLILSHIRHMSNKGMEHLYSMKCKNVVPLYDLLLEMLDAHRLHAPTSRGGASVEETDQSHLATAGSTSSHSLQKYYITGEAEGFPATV
In short: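 ER-alpha-UAS-bla GripTite HEK293 line; 2% charcoal-stripped FBS overnight; plated, 4 hr 37C/5% CO2; cpd in DMSO + 17beta-estradiol, 18 hr 37C; LiveBLAzer B/G FRET substrate 2 hr RT; fluorescence intensity.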

[4] = qHTS assay to identify small molecule antagonists of the estrogen receptor alpha (ER-alpha) signaling pathway - cell viability counter screen (AID 743074; calls by dose curve;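 also: HEK293 cells carrying ER-alpha-UAS-bla reporter stimulated with 17beta-estradiol; nearly all actives have a fitted effect of over 45% in size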)
[5] = molecular target: Estrogen receptor (Homo sapiens) (UniProt P03372); assay: qHTS assay to identify small molecule agonists of the estrogen receptor alpha (ER-alpha) signaling pathway (AID 743075; calls by dose curve;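 also: HEK293 GripTite cells with ER-alpha and UAS-driven beta-lactamase reporter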)
[6] = molecular target: Estrogen receptor (Homo sapiens) (UniProt P03372); assay: qHTS assay to identify small molecule agonists of the estrogen receptor alpha (ER-alpha) signaling pathway using the BG1 cell line (AID 743079); also: nearly all actives have a fitted effect of over 20% in size
[7] = qHTS assay to identify small molecule antagonists of the estrogen receptor alpha (ER-alpha) signaling pathway using the BG1 cell line (AID 743080; calls by dose curve;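 also: BG1 cells stimulated with 17beta-estradiol alongside compound; series mostly up to about 70 µM; nearly all actives have a fitted effect of over 25% in size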)
In short: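 Quantitative HTS on the Tox21 10K library: BG1 cells with endogenous ER-alpha and ERE-luciferase reporter, 17beta-estradiol stimulation, 21.5 h compound exposure, luminescence endpoint with parallel fluorescence cytotoxicity counter-read.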

[8] = qHTS assay to identify small molecule antagonists of the estrogen receptor alpha (ER-alpha) signaling pathway using the BG1 cell line - cell viability counter screen (AID 743081);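 also: compound given together with 17beta-estradiol as the ER stimulus; series mostly up to about 70 µM; nearly all actives have a fitted effect of over 45% in size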
Aromatase (Homo sapiens) = Aromatase (Homo sapiens) (UniProt P11511); assay: qHTS assay to identify aromatase inhibitors (AID 743083); also: series mostly up to about 70 µM; nearly all actives have a fitted effect of over 55% in size
Aromatase (Homo sapiens), sequence (P11511 whole entry, looked up): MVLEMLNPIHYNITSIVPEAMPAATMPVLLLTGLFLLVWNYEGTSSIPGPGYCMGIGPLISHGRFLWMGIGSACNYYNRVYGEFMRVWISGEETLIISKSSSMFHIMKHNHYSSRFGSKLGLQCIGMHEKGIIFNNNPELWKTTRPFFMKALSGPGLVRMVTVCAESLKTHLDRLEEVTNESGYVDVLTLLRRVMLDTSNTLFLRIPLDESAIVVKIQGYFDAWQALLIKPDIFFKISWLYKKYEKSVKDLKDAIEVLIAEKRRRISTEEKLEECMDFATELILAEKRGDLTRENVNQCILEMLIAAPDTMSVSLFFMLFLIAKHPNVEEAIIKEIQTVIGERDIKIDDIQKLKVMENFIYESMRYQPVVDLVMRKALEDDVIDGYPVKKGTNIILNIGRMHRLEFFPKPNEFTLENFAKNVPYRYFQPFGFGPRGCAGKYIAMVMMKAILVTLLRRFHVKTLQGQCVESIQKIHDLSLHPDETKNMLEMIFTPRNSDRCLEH

[9] = qHTS assay to identify aromatase inhibitors - cell viability counter screen (AID 743084);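 also: cells stimulated with testosterone during compound exposure; nearly all actives have a fitted effect of over 55% in size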

Measured: Potency

CCCCOC(=O)CO
inactive: [1] | [2] | [3] | [4] | [5] | [6] | [7] | [8] | Aromatase (Homo sapiens) | [9]

Cc1ccc(C(C)C)cc2c(C)ccc1-2
inactive: [1] | [2] | [3] | [4] | [5] | [6] | [7] | [8] | Aromatase (Homo sapiens) | [9]

c1ccc(SSc2ccccc2)cc1
inactive: [1] | [2] | [3] | [4] | [5] | [6] | [7] | [8] | Aromatase (Homo sapiens) | [9]

CCCCCCCC/C=C\CCCCCCCCN
inactive: [1] | [2] | [3] | [4] | [5] | [6] | [7] | [8] | Aromatase (Homo sapiens) | [9]

NC(=O)c1cccc([N+](=O)[O-])c1
inactive: [1] | [2] | [3] | [4] | [5] | [6] | [7] | [8] | Aromatase (Homo sapiens) | [9]

CCCCCCOC(=O)C(C)CC (stereo not given)
inactive: [1] | [2] | [3] | [4] | [5] | [6] | [7] | [8] | Aromatase (Homo sapiens) | [9]

O[C@@H]([C@H](O)[C@H](O)CBr)[C@H](O)CBr
inactive: [1] | [2] | [3] | [4] | [5] | [6] | [7] | [8] | Aromatase (Homo sapiens) | [9]

COC(=O)c1ccccc1C
inactive: [1] | [2] | [3] | [4] | [5] | [6] | [7] | [8] | Aromatase (Homo sapiens) | [9]

CC1(C)CC(O)CC(C)(C)N1
inactive: [1] | [2] | [3] | [4] | [5] | [6] | [7] | [8] | Aromatase (Homo sapiens) | [9]

CCC(COC(=O)CCS)(COC(=O)CCS)COC(=O)CCS
inactive: [1] | [2] | [3] | [4] | [5] | [6] | [7] | [8] | Aromatase (Homo sapiens) | [9]

CC1=Nc2ccccc2C1(C)C
inactive: [1] | [2] | [3] | [4] | [5] | [6] | [7] | [8] | Aromatase (Homo sapiens) | [9]

CCn1c2ccccc2c2cc([N+](=O)[O-])ccc21
inactive: [1] | [2] | [3] | [4] | [5] | [6] | [7] | [8] | Aromatase (Homo sapiens) | [9]

C=Cc1cccc(C)c1
inactive: [1] | [2] | [3] | [4] | [5] | [6] | [7] | [8] | Aromatase (Homo sapiens) | [9]

CCC(=O)OC(=O)CC
inactive: [1] | [2] | [3] | [4] | [5] | [6] | [7] | [8] | Aromatase (Homo sapiens) | [9]

CC(C)CCCCCOC(=O)CCS
inactive: [1] | [2] | [3] | [4] | [5] | [6] | [7] | [8] | Aromatase (Homo sapiens) | [9]

Cc1c(C)c2c(c(C)c1O)CC[C@@](C)(CCC[C@H](C)CCC[C@H](C)CCCC(C)C)O2
inactive: [1] | [2] | [3] | [4] | [5] | [6] | [7] | [8] | Aromatase (Homo sapiens) | [9]

CC(=O)OCC=C(C)C
inactive: [1] | [2] | [3] | [4] | [5] | [6] | [7] | [8] | Aromatase (Homo sapiens) | [9]

CC[N+](CC)(CC)CCOC(=O)C(C1CCCC1)C1CCCC1
inactive: [1] | [2] | [3] | [4] | [5] | [6] | [7] | [8] | Aromatase (Homo sapiens) | [9]

CCCCCc1ccc(Cl)cc1
inactive: [1] | [2] | [3] | [4] | [5] | [6] | [7] | [8] | Aromatase (Homo sapiens) | [9]

CCCC1CCC(=O)CC1
inactive: [1] | [2] | [3] | [4] | [5] | [6] | [7] | [8] | Aromatase (Homo sapiens) | [9]

[Cl][Pt-2]([Cl])([Cl])[Cl]
inactive: [1] | [2] | [3] | [4] | [5] | [6] | [7] | [8] | Aromatase (Homo sapiens) | [9]

O=C(O)c1cccc(C(F)(F)F)c1
inactive: [1] | [2] | [3] | [4] | [5] | [6] | [7] | [8] | Aromatase (Homo sapiens) | [9]

Reference: PubChem BioAssay (Tox21)
